# Results published in article PMC4336329 (PLoS ONE, 2015).
# Hit rate of the full screen: of about 310,000 compounds, about 14,000 (4.5%) showed an effect of 50% or more. Effects have a minus sign here. The entries come from a sample that favours strong results as a whole.
# Molecular target: human ether-à-go-go-related gene (hERG) potassium channel (human, UniProt Q12809)
# Test: primary screen, population patch clamp on CHO cells stably expressing hERG; higher = less effect of the substance
# 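Further: peak tail current of the secondary pulse compared with the same well before compound.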
# human ether-à-go-go-related gene (hERG) potassium channel, sequence (Q12809 whole entry, looked up): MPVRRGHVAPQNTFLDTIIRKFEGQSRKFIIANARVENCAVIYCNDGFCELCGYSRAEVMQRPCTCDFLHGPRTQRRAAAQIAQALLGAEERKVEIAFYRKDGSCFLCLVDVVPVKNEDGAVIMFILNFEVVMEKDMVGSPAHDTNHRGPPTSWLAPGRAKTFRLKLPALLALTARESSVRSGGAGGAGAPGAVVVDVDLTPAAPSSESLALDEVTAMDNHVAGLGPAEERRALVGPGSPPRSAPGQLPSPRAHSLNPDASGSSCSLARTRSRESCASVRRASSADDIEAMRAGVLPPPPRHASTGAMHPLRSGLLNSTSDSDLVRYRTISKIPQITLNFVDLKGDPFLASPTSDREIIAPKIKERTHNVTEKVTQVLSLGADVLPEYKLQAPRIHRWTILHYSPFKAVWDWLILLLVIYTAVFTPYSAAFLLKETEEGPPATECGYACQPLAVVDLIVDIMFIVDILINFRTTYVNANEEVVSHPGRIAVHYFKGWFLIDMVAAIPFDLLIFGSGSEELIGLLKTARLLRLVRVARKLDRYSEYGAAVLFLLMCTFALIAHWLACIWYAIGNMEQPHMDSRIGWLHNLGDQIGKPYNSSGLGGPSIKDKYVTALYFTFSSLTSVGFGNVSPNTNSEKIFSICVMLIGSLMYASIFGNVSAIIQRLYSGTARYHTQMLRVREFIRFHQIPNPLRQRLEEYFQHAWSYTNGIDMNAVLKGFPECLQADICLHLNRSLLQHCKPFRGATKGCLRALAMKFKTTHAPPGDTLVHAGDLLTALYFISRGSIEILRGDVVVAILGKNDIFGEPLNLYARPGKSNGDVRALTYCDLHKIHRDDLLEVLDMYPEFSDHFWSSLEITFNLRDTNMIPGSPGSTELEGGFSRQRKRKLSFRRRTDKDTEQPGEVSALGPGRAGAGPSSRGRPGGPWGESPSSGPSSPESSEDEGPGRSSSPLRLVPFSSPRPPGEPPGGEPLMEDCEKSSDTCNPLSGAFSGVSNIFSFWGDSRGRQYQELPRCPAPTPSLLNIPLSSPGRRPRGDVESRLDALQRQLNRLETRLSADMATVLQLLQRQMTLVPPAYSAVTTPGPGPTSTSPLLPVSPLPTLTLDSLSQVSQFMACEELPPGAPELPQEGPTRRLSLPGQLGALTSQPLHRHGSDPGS
row,SMILES,"hERG current change (%, negative = inhibition) at 10uM [%]"
1,COc1ccc(C(=O)NCCc2cccc(Cl)c2)cc1OC1CCN(C(C)=O)CC1,-16.1
2,Cc1cc(=O)[nH]c(N2CCN(C(=O)c3ccco3)CC2)n1,14
3,COc1ccc(C(=O)NCC(=O)N2CCc3ccccc3C2)cc1,-2.27
4,CCOc1cc(C(=S)N2CCOCC2)ccc1OS(=O)(=O)c1ccccc1[N+](=O)[O-],8.98
5,O=C(CCNS(=O)(=O)c1ccccc1)OCC(=O)c1ccc(Cl)cc1,-30
6,C/C(=N\N1CCN(c2ccc(Cl)cc2)CC1)c1cccc([N+](=O)[O-])c1,-12.4
7,COc1ccc(Cl)cc1NC(=O)CN(C)C(=O)C1CC(=O)N(Cc2ccc(C)cc2)C1 (stereo not shown),-50
8,O=CN1CCN(C(=O)c2ccc([N+](=O)[O-])cc2)CC1,-22.3
9,CC(CCc1ccccc1)NC(=O)CN1CCN(Cc2ccc(Cl)cc2)C1=O (stereo not shown),-53.2
10,O=C(c1ccc([N+](=O)[O-])cc1)N1CCSC1c1ccc(Cl)cc1 (stereo not shown),-76.9
11,COCCCNCCCOc1ccc(C(C)(C)c2ccccc2)cc1.O=C(O)C(=O)O,-19.9
12,O=C(CN1C(=O)C2CC=CCC2C1=O)Nc1ccccc1N1CCCC1 (stereo not shown),6.41
13,CCOC(=O)Cn1c(-c2ccc(OC)cc2)c(-c2ccc(OC)cc2)nnc1=O,9.79
14,O=C(C1CCCN1S(=O)(=O)c1cccc2cccnc12)N1CCc2ccccc2C1 (stereo not shown),-57.5
15,Cc1nn(C)c(C)c1/C=C1/CC2C3CC=C4CC(O)CCC4(C)C3CCC2(C)C1=O (stereo not shown),-8.03
16,O=c1c2ccccc2nc2n1C(CSCc1ccccc1)CS2 (stereo not shown),-37.1
17,Cl.Clc1ccc(-c2ccc(CNCC3CCCO3)o2)cc1 (stereo not shown),-62.4
18,CC(C)C[C@@H](CSc1ccccc1)N1CCN(C)CCC1=O,-16
19,N=c1oc2ccc(Br)cc2cc1C(=O)NCc1ccc(F)cc1,5.37
20,Fc1ccccc1N1CCN(c2nc(-c3cccs3)nc3ccccc23)CC1,8.57

row,SMILES,"hERG current change (%, negative = inhibition) at 10uM [%]"
1,Clc1ccc(CNc2nc(CN3CCOCC3)nc3scc(-c4ccccc4)c23)cc1,-9.73
2,CCCCc1ccc2[nH]cc(CCN)c2c1.Cl,-9.69
3,S=C(Nc1ccc(Oc2ccccc2)cc1)N(CCCN1CCOCC1)Cc1ccccn1,-70
4,Clc1ccccc1-c1nn2c(-c3ccncc3)nnc2s1,-7.89
5,CCCOC(=O)c1ccc(NC(=O)CC(C)(C)C)cc1,-11.1
6,COc1ccc(S(=O)(=O)N2CCN(c3ccccc3OC)CC2)cc1C(=O)N1CCCCC1,7.51
7,Cc1cc(F)ccc1NC(=S)NC1CCCC1,17.9
8,CC(=O)c1ccc(OCC(O)CN2CCN(CCO)CC2)cc1.Cl (stereo not shown),9.1
9,COc1ccccc1N1CCN(C2CCN(C3CCC(c4ccccc4)CC3)CC2)CC1.O=C(O)C(=O)O (stereo not shown),-74.1
10,CCCn1c(=O)c(C(=O)NCc2cccnc2)c(O)c2ccccc21,-34.7
11,Cn1cccc1C(=O)N/N=C/c1c(Cl)cccc1Cl,3.26
12,CCNc1nc(C(=O)O)nc(N2CCOCC2)n1,10.7
13,CCNC(=O)c1ccc2c(c1)C1C3CCC(C3)C1C(c1ccccc1)N2 (stereo not shown),-5.8
14,COc1cccc(-c2cn(-c3cccc(C(F)(F)F)c3)c(=S)[nH]2)c1,20.4
15,Cc1c(CN2CCCC(C(=O)c3cccc(Cl)c3)C2)c(=O)n(-c2ccccc2)n1C (stereo not shown),-24
16,CC(C)CC(C(=O)NCC1CCCO1)N(C(=O)Cn1nnc(-c2ccc(F)cc2)n1)c1cccc(C(F)(F)F)c1 (stereo not shown),-0.701
17,O=C(CN1CCOCC1)N/N=C/c1ccc(-c2ccc(Br)cc2)o1,-67.1
18,O=C(C[n+]1ccc(/C=N/O)cc1)N(Cc1ccccc1)Cc1ccccc1.[Cl-],0.798
19,Cn1nnc(NC(=O)/C=C/c2ccco2)n1,8.33
20,OCCC1CN(Cc2ccon2)CCN1Cc1ccccc1 (stereo not shown),9.42

row,SMILES,"hERG current change (%, negative = inhibition) at 10uM [%]"
1,Cc1cccc(N2C(S)=C(C#N)C(=O)NC23CCCCC3)c1,-7.13
2,CCN(CCn1cccn1)C(=O)c1cc(COc2c(F)cccc2F)on1,0.76
3,COc1ccc(-n2c(Cc3cccn3C)nnc2SCC(=O)Nc2ccccc2F)cc1,-53.7
4,O=C1OC(N2CCN(C/C=C/c3ccccc3)CC2)c2ccccc21 (stereo not shown),9.57
5,O=C(Nc1ccccc1)NC1CCN(Cc2c(F)cccc2Cl)CC1,7.91
6,CCCCCOc1ccc(CSC2=NCCN2)cc1[N+](=O)[O-],-80.2
7,COc1cccc(CN2CCC(C(=O)N3CCN(Cc4ccc5c(c4)OCO5)CC3)CC2)c1,-19.8
8,COc1ccc2[nH]c(C(=O)Nc3ccc(F)cc3Br)cc2c1,11.7
9,CC(C)OCCCn1c(=N)c(C(N)=S)cc2c(=O)n3ccccc3nc21,-81.5
10,COc1ccc(C(=O)C2CCCN(C(=O)c3cccs3)C2)cc1F (stereo not shown),-8.95
11,CCc1ccccc1NC(=S)N(CCCN1CCOCC1)Cc1ccccn1,-25.8
12,COc1ccc(N2CCN(CC(O)COC(C)(C)C)CC2)cc1.O=C(O)C(=O)O (stereo not shown),10.2
13,COC(=O)c1nn(-c2ccc(-c3ccccc3)cc2)cc1O,-3.85
14,Cc1ccccc1NC(=O)CN1CCC(n2nnc3ccccc32)CC1,-38.8
15,CCN(CCn1cccn1)C(=O)c1cc(COc2ccc(F)c(F)c2)on1,-96
16,CCN(CC(=O)Nc1c(F)cccc1F)C(=O)CSc1ccc(F)cc1,-14.3
17,COc1ccc(C(=O)N=c2sc3c(C)ccc(OC)c3n2C)cc1,6.32
18,COC(=O)c1ccc(NC(=O)C23CC4CC(C2)CC(n2cncn2)(C4)C3)cc1,-22
